Compounds without any hit were thinned out: in the full panel of roughly 83,000, 20% have a hit.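 Activity criterion: percent growth below 10, measured after cells in 96-well plates were exposed to a single compound concentration for 48 hours.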 Values without a mark were called inactive. The source made the active and inactive calls.
Tests used:
Experiment in all cases: NCI-60 one-dose screen, 48 h (100 = growth as untreated, 0 = no growth, -100 = all killed)
Conditions in all cases: 10 µM unless noted
SR leukemia = tested on: SR leukemia
RPMI-8226 leukemia = tested on: RPMI-8226 leukemia
OVCAR-8 ovarian = tested on: OVCAR-8 ovarian
OVCAR-5 ovarian = tested on: OVCAR-5 ovarian
OVCAR-4 ovarian = tested on: OVCAR-4 ovarian
SK-OV-3 ovarian = tested on: SK-OV-3 ovarian
IGROV1 ovarian = tested on: IGROV1 ovarian
OVCAR-3 ovarian = tested on: OVCAR-3 ovarian
HS 578T breast = tested on: HS 578T breast
NCI/ADR-RES ovarian = tested on: NCI/ADR-RES ovarian
T-47D breast = tested on: T-47D breast
BT-549 breast = tested on: BT-549 breast
MDA-MB-435 melanoma = tested on: MDA-MB-435 melanoma
SW-620 colon = tested on: SW-620 colon
MCF7 breast = tested on: MCF7 breast
HCT-116 colon = tested on: HCT-116 colon
HCC-2998 colon = tested on: HCC-2998 colon
KM12 colon = tested on: KM12 colon

Row | Compound | growth (SR leukemia) | growth (RPMI-8226 leukemia) | growth (OVCAR-8 ovarian) | growth (OVCAR-5 ovarian) | growth (OVCAR-4 ovarian) | growth (SK-OV-3 ovarian) | growth (IGROV1 ovarian) | growth (OVCAR-3 ovarian) | growth (HS 578T breast) | growth (NCI/ADR-RES ovarian) | growth (T-47D breast) | growth (BT-549 breast) | growth (MDA-MB-435 melanoma) | growth (SW-620 colon) | growth (MCF7 breast) | growth (HCT-116 colon) | growth (HCC-2998 colon) | growth (KM12 colon)
1 | O=C1C(Cl)=C(Nc2ccccc2)C(=O)c2ccccc21 | -21% (active) | -7.02% (active) | -32.1% (active) | 75.7% | -96.9% (active) | 75.1% | -77.6% (active) | -96.7% (active) | 54% | -15.2% (active) | -2.5% (active) | -94.7% (active) | -97.7% (active) | -72% (active) | -58% (active) | -96.2% (active) | -15.6% (active) | 46.9%
2 | COc1cc(Cc2cc(OC)c(O)c(OC)c2)cc(OC)c1O | 28% | 92.7% | 100% | 112% | 107% | 98.3% | 91.6% | 96.2% | 92.3% | 52.8% | 109% | 87.8% | 2.4% (active) | 41.4% | 68.1% | 85.6% | 73.5% | 55.7%
3 | O=S(=O)(Nc1cc(F)cc(F)c1)c1ccc(-c2cnc(C3CC3)o2)cc1 | 16.2% | 26.5% | 49.6% | 71% | 67.8% | 60.2% | 34.3% | 2.74% (active) | 14.4% | 26.4% | 29.8% | 36.1% | -23.6% (active) | 17.2% | 14.3% | 19.1% | 67.3% | 19.2%
4 | COc1ccc(-c2nc(SCC(=O)Nc3nc4ccc(C)cc4s3)[nH]c(=O)c2C#N)cc1OC | 75.2% | 110% | 101% | 111% | 105% | 74.2% | 95.9% | 112% | 87.4% | 98.3% | 94.8% | 97.8% | 101% | 96.2% | 95.6% | 94.8% | 105% | 102%
5 | CCOC(=O)/C=C1\S/C(=N\Nc2cc(=O)[nH]c3ccc(Br)cc23)N(c2ccccc2)C1=O | 3.76% (active) | -12.5% (active) | 72.2% | 102% | 58% | 110% | 58.7% | -17% (active) | 74.7% | 97.1% | 7.62% (active) | 75.1% | 94.5% | 27.8% | 22.2% | 27.1% | 110% | 88.5%
6 | COC(=O)c1ccc2cc(OC)c(OC)cc2c1 | 91.5% | 101% | 104% | 101% | 113% | 118% | 118% | 112% | 105% | 107% | 96.1% | 90.5% | 98.8% | 99% | 92.2% | 95.6% | 98.8% | 108%
7 | CCOC(=O)c1[nH]cc2c1CCc1sc(Nc3ccccn3)nc1-2 | 56.8% | 45% | 83.1% | 109% | 72.7% | 100% | 97.6% | 82.2% | 95.6% | 72.5% | 55.4% | 79.4% | 86.2% | 103% | 57.1% | 75.7% | 94.6% | 64.3%
8 | CCOC(=O)c1nnn(-c2no[n+]([O-])c2-c2ccc(OC)cc2)c1COc1cccc2cccnc12 | 6.52% (active) | 4.48% (active) | 0.67% (active) | 48.6% | 27% | 12.4% | 23.5% | 16.8% | 24.8% | 9.15% (active) | 53.1% | -14.7% (active) | 9.72% (active) | 26% | 15.2% | 9.49% (active) | 55.4% | 19.7%
9 | CCn1cc(C(=O)N/N=C/c2cccc(F)c2)c(=O)c2cc(F)c(N3CCNC(C)C3)c(F)c21 (stereo unspecified) | -29.2% (active) | -42.2% (active) | -5.39% (active) | 90.2% | 23.8% | 108% | 69.4% | -83.3% (active) | 81.3% | 78.3% | 72.3% | 82.9% | -74.7% (active) | -84.6% (active) | -83.5% (active) | 71.2% | -80.6% (active) | -26.8% (active)
10 | Cc1ccc(O)c(NC(=O)c2cccc(Nc3ccnc(C(F)(F)F)c3)c2)c1 | 39.8% | -1.23% (active) | 73.2% | 87.1% | 45.3% | 72.9% | 79.1% | 93.2% | 93% | 40.2% | 21% | 57.9% | 60.2% | 90.8% | 40.7% | 34.9% | 74.3% | 75.9%
11 | c1ccc(-c2nc3ccccc3[nH]2)c(OCCCCCOc2ccccc2-c2nc3ccccc3[nH]2)c1 | 2.06% (active) | 23.8% | 64.3% | 92.2% | 58.9% | 169% | 70% | 59.7% | 89% | 63.9% | 111% | 88.5% | 63.5% | 18.5% | 19.8% | -10.4% (active) | 92.2% | 98.6%
12 | CC(C)(C)c1ccc(S(=O)(=O)Oc2ccc(-c3sc4cc(OS(=O)(=O)c5ccc(C(C)(C)C)cc5)ccc4c3C(=O)c3ccc(OCCN4CCCCC4)cc3)cc2)cc1 | 104% | 93.6% | 115% | 99.4% | 97.1% | 88.8% | 101% | 102% | 104% | 97.9% | 79.1% | 97.7% | 100% | 101% | 96.8% | 91.6% | 98.1% | 95.5%
13 | COc1ccc(-c2cc(-c3cc(OC)ccc3OC)nc(SCC(C)=O)c2C#N)cc1 | 32.1% | 33.2% | 80.8% | 84.1% | 69.6% | 59.9% | 83.9% | 66.4% | 76.1% | 52.1% | 57.9% | 61% | 36.1% | 92.1% | 70.6% | 74% | 84.5% | 60.2%
14 | O=C(/C=C/c1ccccc1)N(C1CCCCC1)C1CCCCC1 | 83.8% | 51.8% | 95% | 106% | 84% | 117% | 116% | 89.6% | 90.8% | 74.5% | 69.2% | 77.3% | 99% | 92.4% | 88.4% | 57.6% | 92.4% | 95.1%
15 | CCn1cc(C(=O)O)c(=O)c2cc(F)c(N3CCN(CC(=O)Nc4ccccc4)C(C)C3)c(F)c21 (stereo unspecified) | 109% | 102% | 98.3% | 98.3% | 82.4% | 90.7% | 103% | 104% | 91.1% | 96.7% | 95.4% | 106% | 97.1% | 105% | 92.7% | 99.9% | 99.9% | 99.9%
16 | CCN(CC)CCCNc1cc(OC)c(OC)c2cccnc12 | 41.5% | 74.4% | 65.1% | 112% | -10.1% (active) | 56.3% | 35.4% | 30.9% | 74.3% | 76.6% | 33.8% | 81.2% | 42.3% | 58.4% | 31.4% | 9.79% (active) | 76.1% | 84.1%
17 | N#Cc1c(-c2ccc(Br)cc2)nc2c(N=Nc3ccc(S(N)(=O)=O)cc3)c(N)nn2c1N | 41.2% | -13.6% (active) | 46.6% | 72.3% | 61.2% | 82.8% | 40.9% | 55.3% | 45.1% | 97% | 31.5% | 73.8% | 56.2% | 44.1% | 31.6% | 24.9% | 61.8% | 51.8%
